Measurements from PubChem BioAssay (NCATS).
“And” between values parts separate entries of the source, which are not always exact repeats. Equal values may be shown once. Inconclusive results are not listed. The source made the active and inactive calls. Unless noted, calls follow the shape of the dose curve; as a rule, active = well fitted curve in the direction sought with a large enough effect; inconclusive = small, poorly fitted or top-dose-only effect, or another doubt; inactive = no such curve, though single readings can be large; an effect the other way counts as inactive or inconclusive.

Assays:
[1] = target: Lysosomal acid glucosylceramidase (Homo sapiens) (UniProt P04062); assay: Glucocerebrosidase-p2 (AID 348; in the data active = potency below about 10 µM; also: potency is read from the fitted curve at half-maximal effect); conditions: purified GBA, blue fluorogenic substrate, 40 min
Chain of Lysosomal acid glucosylceramidase (Homo sapiens) (P04062 whole entry, looked up): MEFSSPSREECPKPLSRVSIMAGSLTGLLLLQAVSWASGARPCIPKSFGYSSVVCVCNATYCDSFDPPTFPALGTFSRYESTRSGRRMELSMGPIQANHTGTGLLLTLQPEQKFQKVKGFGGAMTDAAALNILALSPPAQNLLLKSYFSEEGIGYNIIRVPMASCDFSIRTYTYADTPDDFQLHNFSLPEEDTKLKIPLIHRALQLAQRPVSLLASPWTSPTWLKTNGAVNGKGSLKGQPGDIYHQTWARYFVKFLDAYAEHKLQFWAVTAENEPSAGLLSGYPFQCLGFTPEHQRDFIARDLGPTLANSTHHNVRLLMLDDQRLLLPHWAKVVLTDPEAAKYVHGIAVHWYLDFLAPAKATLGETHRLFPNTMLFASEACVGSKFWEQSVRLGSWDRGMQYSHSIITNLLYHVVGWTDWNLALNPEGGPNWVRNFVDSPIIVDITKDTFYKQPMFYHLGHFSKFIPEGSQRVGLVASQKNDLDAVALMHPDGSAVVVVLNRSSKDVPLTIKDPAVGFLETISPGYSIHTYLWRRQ
Summary of the method: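 Compounds titrated from 0.6 nM upwards against 0.2 nM enzyme in pH 5.9 citric acid/KH2PO4, taurocholate, tween-20; blue fluorogenic substrate 80 uM, 40 min room temperature, stopped and read Ex 365/Em 440 for AC50.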

[2] = AP1 Signaling Pathway (AID 357; active = well fitted curve in either direction with a large enough effect, not every such curve was filed as active; also: % is scaled to controls: 0 for no effect and ±100 for the full control effect); conditions: ME-180 AP-1-bla reporter, EGF-induced, beta-lactamase ratio, 5 h; at 7.69 µM (top of the series) unless noted
Summary of the method: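 AP-1-bla ME-180 cells with beta-lactamase reporter under AP-1 response element, stimulated with EC50 EGF; compounds titrated, 5 hours at 37 degrees Celsius. CCF4 read at 460/530 nm ratio; positive and negative modulators judged by AC50.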

[3] = NFAT Signaling Pathway (AID 444; active = well fitted curve in either direction with a large enough effect, not every such curve was filed as active;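 also: carbachol stimulus at about its EC50 of 1 µM final; % is scaled to controls: 0 for no effect and ±100 for the full control effect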); conditions: Jurkat NFAT-bla M1, carbachol, beta-lactamase ratio, 5 h; at 7.69 µM (top of the series) unless noted
Summary of the method: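 Jurkat cells with NFAT-driven β-lactamase reporter and co-expressed M1 receptor, stimulated with carbachol (final 1 uM, ~EC50), compound titration, 5 h at 37 °C. CCF4 loaded 1 h at RT; 460/530 nm ratio gave %activity and AC50.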

[4] = Stat Signaling Pathway (AID 446; active = well fitted curve in either direction with a large enough effect, not every such curve was filed as active;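 also: ME-180 cervical cancer cells given 40 pM IL-6 alongside compound; SIE-controlled beta-lactamase reporter measured as 460/530 nm FRET emission ratio; % is scaled to controls: 0 for no effect and ±100 for the full control effect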); conditions: ME-180 SIE beta-lactamase reporter, IL-6 stimulated, 5 h; at 7.69 µM (top of the series) unless noted
Summary of the method: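 Reporter line: ME-180 cervical carcinoma, SIE-beta-lactamase. Treatment: compound with 40 pM IL-6, 5 hrs, 37 C, in low-serum OPTI-MEM with 10 mM HEPES pH 7.3. Detection: 460/530 nm fluorescence.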

[5] = target: Glucocorticoid receptor (Homo sapiens) (UniProt P04150); assay: GR-GFP Redistribution (AID 450;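 active = compounds whose dose series gives a full or clear partial fitted curve of increased nuclear translocation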; also: potency is read from the fitted curve at half-maximal effect); conditions: U2OS GR-GFP nuclear translocation, laser cytometry, 2 h
Chain of Glucocorticoid receptor (Homo sapiens) (P04150 whole entry, looked up, the tested form may be a part): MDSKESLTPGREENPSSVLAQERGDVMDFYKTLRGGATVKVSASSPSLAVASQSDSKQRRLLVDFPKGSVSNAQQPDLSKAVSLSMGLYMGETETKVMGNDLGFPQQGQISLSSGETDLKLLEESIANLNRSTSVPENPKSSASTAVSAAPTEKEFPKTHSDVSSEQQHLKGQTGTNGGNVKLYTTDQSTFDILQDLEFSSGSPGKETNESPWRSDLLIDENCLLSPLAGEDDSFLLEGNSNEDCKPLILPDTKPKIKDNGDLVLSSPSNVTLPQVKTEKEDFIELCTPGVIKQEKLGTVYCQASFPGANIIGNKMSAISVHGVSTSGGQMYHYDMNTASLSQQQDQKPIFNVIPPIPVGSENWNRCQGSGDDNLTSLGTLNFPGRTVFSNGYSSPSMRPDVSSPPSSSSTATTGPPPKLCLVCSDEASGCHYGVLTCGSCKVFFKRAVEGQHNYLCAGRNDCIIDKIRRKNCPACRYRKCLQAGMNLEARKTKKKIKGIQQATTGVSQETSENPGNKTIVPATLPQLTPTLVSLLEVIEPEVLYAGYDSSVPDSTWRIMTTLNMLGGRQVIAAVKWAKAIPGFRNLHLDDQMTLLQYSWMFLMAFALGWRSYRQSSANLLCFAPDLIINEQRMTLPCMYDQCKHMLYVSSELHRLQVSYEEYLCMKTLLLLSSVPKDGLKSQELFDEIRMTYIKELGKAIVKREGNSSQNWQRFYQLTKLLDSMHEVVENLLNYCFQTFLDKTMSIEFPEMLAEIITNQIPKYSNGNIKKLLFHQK

[6] = target: Glucocorticoid receptor (Homo sapiens) (UniProt P04150); assay: GR-EFC Redistribution (AID 451; calls by dose curve; also: potency is read from the fitted curve at half-maximal effect); conditions: CHO-K1 GR-EFC translocation, beta-gal luminescence, 2 h
Summary of the method: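 CHO-K1 cells expressing nuclear EA and GR-ED fragments of b-gal; compounds titrated up to 46 uM final, 2 h at 37 C. GR nuclear translocation read as complemented b-gal luminescence after 1 h RT detection.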

[7] = target: Mitogen-activated protein kinase 10 (Mus musculus) (UniProt Q61831); assay: JNK3 AlphaScreen Assay (AID 530; active = well fitted curve in either direction with a large enough effect, not every such curve was filed as active;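 also: kinase came from lysate of stimulated human HepG2 cells; signal reports phosphorylation of biotinylated GST-cJun 1-79 at Ser73 with 10 µM ATP; % is scaled to controls: 0 for no effect and ±100 for the full control effect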); conditions: JNK3 lysate, c-Jun phosphorylation; series mostly up to 57.1 µM
Summary of the method: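 Pre-activated (IL-1β/TNFα) JNK3 in HepG2 lysates phosphorylates biotin-GST-cJun(1-79), 10 uM ATP; anti-phospho-cJun(Ser73) AlphaScreen read at room temperature, pH 7.6 Tris buffer. Compounds pre-incubated 15 min as titrations.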

[8] = target: 3',5'-cyclic-AMP phosphodiesterase 4B (Homo sapiens) (UniProt Q07343); assay: qHTS Assay for Inhibitors of PDE-IV (AID 607; active = well fitted activation curve with a large enough effect in the main read-out, with a control signal flat, not every such curve was filed as active; also: % of control where 0% means no effect); conditions: HEK293 ACTOne CNG channel cells, membrane potential fluorescence; series mostly up to 22.9 µM
Chain of 3',5'-cyclic-AMP phosphodiesterase 4B (Homo sapiens) (Q07343 whole entry, looked up): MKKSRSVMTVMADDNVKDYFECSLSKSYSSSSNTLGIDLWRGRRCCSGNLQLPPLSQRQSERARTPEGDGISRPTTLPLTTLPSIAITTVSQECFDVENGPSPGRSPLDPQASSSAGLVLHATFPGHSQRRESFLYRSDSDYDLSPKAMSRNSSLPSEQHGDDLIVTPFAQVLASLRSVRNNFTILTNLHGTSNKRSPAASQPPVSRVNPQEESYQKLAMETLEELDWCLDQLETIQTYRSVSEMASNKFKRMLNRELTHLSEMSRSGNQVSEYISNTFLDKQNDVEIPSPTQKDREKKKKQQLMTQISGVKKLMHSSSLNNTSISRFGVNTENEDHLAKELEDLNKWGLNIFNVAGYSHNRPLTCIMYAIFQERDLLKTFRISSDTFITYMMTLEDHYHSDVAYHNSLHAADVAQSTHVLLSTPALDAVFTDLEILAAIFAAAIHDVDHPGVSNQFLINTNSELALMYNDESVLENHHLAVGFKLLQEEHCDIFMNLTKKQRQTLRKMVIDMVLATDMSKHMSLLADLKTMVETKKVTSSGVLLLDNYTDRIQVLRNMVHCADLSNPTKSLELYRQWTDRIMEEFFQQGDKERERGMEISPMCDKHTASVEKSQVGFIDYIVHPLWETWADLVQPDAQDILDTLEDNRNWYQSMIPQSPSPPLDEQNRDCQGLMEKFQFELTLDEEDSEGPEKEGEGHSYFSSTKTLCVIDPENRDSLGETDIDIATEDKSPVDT
Summary of the method: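 Cell-based read-out of cAMP via a modified cyclic nucleotide-gated channel and membrane potential dye (535/590 nm) in HEK293 cells expressing PDE4 endogenously. Compounds tested up to 22.9 uM final; 100 uM RO 20-1724 reference.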

[9] = target: Cytochrome P450 3A4 (Homo sapiens) (UniProt P08684); assay: qHTS Assay for Activators of Cytochrome P450 3A4 (AID 885); conditions: recombinant CYP3A4, Luciferin-PPXE luminescence, 60 min; series mostly up to 57.1 µM; also: nearly all actives have a fitted effect of over 65% in size
Chain of Cytochrome P450 3A4 (Homo sapiens) (P08684 whole entry, looked up): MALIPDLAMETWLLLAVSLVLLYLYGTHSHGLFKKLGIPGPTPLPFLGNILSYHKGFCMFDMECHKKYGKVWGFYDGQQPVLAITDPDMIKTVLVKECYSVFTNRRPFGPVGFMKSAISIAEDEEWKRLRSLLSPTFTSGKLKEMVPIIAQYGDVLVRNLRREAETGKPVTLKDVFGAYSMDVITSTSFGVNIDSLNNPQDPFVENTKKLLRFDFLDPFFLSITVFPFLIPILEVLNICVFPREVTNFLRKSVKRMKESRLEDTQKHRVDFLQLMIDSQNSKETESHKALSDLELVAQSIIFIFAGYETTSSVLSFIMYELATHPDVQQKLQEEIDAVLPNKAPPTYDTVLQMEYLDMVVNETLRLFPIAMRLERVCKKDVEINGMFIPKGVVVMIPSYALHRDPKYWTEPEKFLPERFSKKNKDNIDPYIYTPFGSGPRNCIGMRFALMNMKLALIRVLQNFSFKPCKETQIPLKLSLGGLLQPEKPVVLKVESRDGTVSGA
Summary of the method: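 Signal was normalized against complete inhibition by 57 uM ketoconazole. The reaction used 20nM CYP3A4 with 25uM Luciferin-PPXE, 10-min compound preincubation and a 60-min NADPH-supported step at RT.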

[10] = target: Endonuclease 4 (Escherichia coli (strain K12)) (UniProt P0A6C1); assay: Counterscreen for APE1 Inhibitors: qHTS Validation Assay for Inhibitors of Endonuclease IV (AID 1708); also: % is scaled to controls: 0 for no effect and ±100 for the full control effect; conditions: E. coli endonuclease IV, DNA cleavage fluorescence; series mostly up to 57.1 µM
Summary of the method: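 E. coli EndoIV at 2 nM final, preincubated 15 min at room temperature with compound, then 50 nM TAMRA/BHQ-2 THF abasic-site duplex added. Buffer: 50 mM Tris-HCl pH 7.5, 50 mM NaCl, 2 mM MgCl2, 1 mM DTT, 0.01% Tween-20. Kinetic fluorescence increase, third minus first read.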

[11] = qHTS for differential inhibitors of proliferation of Plasmodium falciparum line 7G8 (AID 1815); conditions: Plasmodium falciparum 7G8 proliferation inhibition; series mostly up to 28.7 µM;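 also: parasite growth measured after three days of incubation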; also: potency is read from the fitted curve at half-maximal effect;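 as to activity change, negative = inhibition: plate controls were vehicle wells for no effect and reference inhibitor wells for full effect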
[12] = qHTS for differential inhibitors of proliferation of Plasmodium falciparum line GB4 (AID 1816); conditions: Potency: Plasmodium falciparum GB4 proliferation inhibition; series mostly up to 28.7 µM;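 also: parasite growth measured after 72 h incubation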; also: potency is read from the fitted curve at half-maximal effect;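 as to activity change, negative = inhibition: 0% = vehicle DMSO and -100% = reference inhibitor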
[13] = qHTS for differential inhibitors of proliferation of Plasmodium falciparum line 3D7 (AID 1876); also: potency is read from the fitted curve at half-maximal effect;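 as to activity, negative = inhibition: parasite growth measured after three days of culture; 0% = vehicle wells and -100% = reference inhibitor wells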; conditions: P. falciparum 3D7 proliferation inhibition; series mostly up to 28.7 µM
[14] = qHTS for differential inhibitors of proliferation of Plasmodium falciparum line HB3 (AID 1886); conditions: Potency: Plasmodium falciparum HB3 proliferation inhibition; series mostly up to 28.7 µM;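 also: parasites grown with compound for 72 h before SYBR Green readout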; also: potency is read from the fitted curve at half-maximal effect;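 as to activity change, negative = inhibition: plate controls were vehicle for no effect and reference inhibitor for full effect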
[15] = target: RecQ-like DNA helicase BLM (Homo sapiens) (UniProt P54132); assay: qHTS Validation Assay for Inhibitors of Bloom's syndrome helicase (BLM) (AID 2364); conditions: BLM helicase DNA unwinding, fluorescence, in vitro; series mostly up to 57.1 µM; also: potency is read from the fitted curve at half-maximal effect;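 as to activity change, negative = inhibition: plate controls were DMSO vehicle for no effect and enzyme-free control for full effect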
Chain of RecQ-like DNA helicase BLM (Homo sapiens) (P54132 whole entry, looked up): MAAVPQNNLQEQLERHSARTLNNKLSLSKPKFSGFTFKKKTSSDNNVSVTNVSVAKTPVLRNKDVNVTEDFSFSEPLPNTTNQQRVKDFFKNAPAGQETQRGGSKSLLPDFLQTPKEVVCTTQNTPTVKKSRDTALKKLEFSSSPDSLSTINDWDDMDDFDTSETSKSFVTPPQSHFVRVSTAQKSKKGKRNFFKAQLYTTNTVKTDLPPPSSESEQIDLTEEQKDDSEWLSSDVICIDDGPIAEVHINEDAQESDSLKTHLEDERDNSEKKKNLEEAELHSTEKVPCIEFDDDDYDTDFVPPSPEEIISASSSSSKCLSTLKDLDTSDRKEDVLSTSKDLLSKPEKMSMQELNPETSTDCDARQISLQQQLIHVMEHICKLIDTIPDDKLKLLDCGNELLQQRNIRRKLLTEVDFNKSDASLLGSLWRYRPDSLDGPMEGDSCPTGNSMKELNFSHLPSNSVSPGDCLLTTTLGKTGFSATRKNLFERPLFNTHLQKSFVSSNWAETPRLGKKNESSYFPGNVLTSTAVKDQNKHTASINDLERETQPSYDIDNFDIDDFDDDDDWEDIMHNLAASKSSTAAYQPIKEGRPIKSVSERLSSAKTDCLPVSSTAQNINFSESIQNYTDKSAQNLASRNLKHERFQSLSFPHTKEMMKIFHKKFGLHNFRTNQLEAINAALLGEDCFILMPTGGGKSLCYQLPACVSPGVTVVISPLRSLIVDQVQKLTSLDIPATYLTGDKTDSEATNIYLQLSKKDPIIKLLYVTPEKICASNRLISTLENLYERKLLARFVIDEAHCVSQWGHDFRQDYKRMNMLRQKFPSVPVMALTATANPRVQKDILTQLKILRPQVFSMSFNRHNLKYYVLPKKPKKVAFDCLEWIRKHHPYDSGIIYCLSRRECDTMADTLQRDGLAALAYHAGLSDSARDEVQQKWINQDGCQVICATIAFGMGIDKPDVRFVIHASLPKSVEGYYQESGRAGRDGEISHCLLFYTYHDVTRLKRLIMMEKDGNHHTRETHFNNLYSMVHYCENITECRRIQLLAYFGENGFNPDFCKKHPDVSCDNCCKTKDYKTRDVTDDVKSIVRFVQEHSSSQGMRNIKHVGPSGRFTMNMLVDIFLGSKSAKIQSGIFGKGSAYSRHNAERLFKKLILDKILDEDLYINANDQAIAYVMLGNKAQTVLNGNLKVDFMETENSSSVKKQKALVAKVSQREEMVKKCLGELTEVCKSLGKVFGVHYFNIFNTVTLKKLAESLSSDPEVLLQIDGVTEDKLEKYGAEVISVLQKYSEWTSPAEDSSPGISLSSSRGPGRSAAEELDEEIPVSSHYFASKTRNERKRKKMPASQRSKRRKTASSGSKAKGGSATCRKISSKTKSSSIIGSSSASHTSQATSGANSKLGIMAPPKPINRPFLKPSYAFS
Summary of the method: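 50 nM BLM preincubated 15 min at room temperature with compound in pH 8.0 Tris buffer containing 2.5 ug/ml poly(dI-dC); started with 200 nM TAMRA/BHQ-2 forked duplex and 2 mM ATP (final). Unwinding read as TAMRA fluorescence increase, two reads 2 h apart.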

[16] = qHTS Assay for Modulators of Human Peripheral Myelin Protein 22 (PMP22) Expression/Activity (AID 1967; active = well fitted curve in the direction sought with a large enough effect in the signal ratio; the % refers to the signal ratio;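 also: 0% = untreated cells and 100% end not stated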); conditions: Cell-based PMP22 reporter, dual-color luciferase ratio, 0% = compound-free control cells, mouse Pmp22 promoter in mouse Schwann cells; series mostly up to 115 µM
Summary of the method: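 Quantitative HTS in a mouse Schwann cell line expressing dual click beetle luciferases: Pmp22 promoter (green) and control EF-alpha promoter (red). After 24h treatment, corrected green/red signal ratio gave %Activity relative to untreated cells.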

[17] = target: Phospholipid hydroperoxide glutathione peroxidase GPX4 (Homo sapiens) (UniProt P36969); assay: Primary qHTS Assay for Inhibitors of Recombinant Selenoprotein Glutathione Peroxidase 4 (GPX4) (AID 1845192); conditions: recombinant GPX4, GR-coupled NADPH fluorescence, 15 min; series mostly up to 50 µM; also: % is scaled to controls: 0 for no effect and ±100 for the full control effect; nearly all actives have a fitted effect of over 65% in size
Chain of Phospholipid hydroperoxide glutathione peroxidase GPX4 (Homo sapiens) (P36969 whole entry, looked up): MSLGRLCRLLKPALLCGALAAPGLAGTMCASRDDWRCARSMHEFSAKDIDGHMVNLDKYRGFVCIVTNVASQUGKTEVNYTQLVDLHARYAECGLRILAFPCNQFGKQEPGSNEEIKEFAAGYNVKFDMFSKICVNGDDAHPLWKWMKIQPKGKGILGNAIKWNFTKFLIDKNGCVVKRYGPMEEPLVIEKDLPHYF
Summary of the method: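 GR-coupled assay: recombinant GPX4 preincubated 30 min with compound at room temperature; final 200 nM GPX4, 1 mM GSH, 0.5 mM cumene hydroperoxide, 0.5 mM NADPH, 100 nM GR, 0.01% BSA, pH 7.5 Tris. NADPH fluorescence (340/450 nm) read at 0 and 15 min.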

[18] = qHTS for differential inhibitors of proliferation of Plasmodium falciparum line W2 (AID 1883); conditions: Potency: Plasmodium falciparum W2 proliferation inhibition; series mostly up to 28.7 µM;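 also: parasites grown with compound for 72 h before lysis and staining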; also: potency is read from the fitted curve at half-maximal effect;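 as to activity change, negative = inhibition: 0% = vehicle wells and -100% = control inhibitor wells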
[19] = qHTS profiling for inhibitors of Plasmodium falciparum proliferation (AID 504749); also: potency is read from the fitted curve at half-maximal effect;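 as to activity, negative = inhibition: 0% = DMSO vehicle and full inhibition = artemisinin control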; as to all read-outs here: nearly all actives have a fitted effect of over 60% in size; conditions: P. falciparum in erythrocytes, SYBR Green DNA, 72 h; for activity, negative = inhibition: at 28.7 µM (top of the series)
Summary of the method: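 P. falciparum-infected erythrocytes (0.3% parasitemia, 2.5% hematocrit) incubated with compound 72 h at 37 C, 5% CO2. Parasite DNA detected by SYBR Green after lysis, overnight at room temperature; normalised to 0.29 uM artemisinin and DMSO.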

COc1ncc2nc(CCc3ccccc3)c(=O)n(C3CC3)c2n1
inactive: Potency [1] > 11.4 µM | activity change, negative = inhibition [2] -0.42% | activity change, negative = inhibition [3] 0.053% | activity, negative = inhibition [4] -2.79% | Potency [5] > 9.22 µM | Potency [6] > 46 µM | outcome [7] | Potency [8] | Potency [9]

C[C@H](Cc1ccccc1)Nc1ncnc2c1ncn2[C@@H]1O[C@H](CO)[C@H](O)[C@H]1O
inactive: outcome [10] | Potency [11] | Potency [12] | Potency [13] | Potency [14] | Potency [15]

Nc1ncnc2c1ncn2[C@@H]1O[C@H](CO)[C@H](O)[C@H]1O
inactive: outcome [10] | Potency [11] | Potency [12] | Potency [13] | Potency [14] | outcome [16] | Potency [15]

COCCn1c(=O)c(-c2ccccc2)nc2cnc(N3CCNCC3)nc21
inactive: Potency [1] > 11.4 µM | Potency [5] > 9.22 µM | Potency [6] > 46 µM | outcome [7] | Potency [8]

NS(=O)(=O)c1ccc(NC(=S)N2CCN(C/C=C/c3ccccc3)CC2)cc1
inactive: Potency [17]

N[C@H](Cc1ccc(O)c(O)c1)C(=O)O
active: Potency [15] 28.2 µM
inactive: outcome [10] | Potency [11] | Potency [12] | Potency [13] | Potency [18] | Potency [14] | outcome [16] | activity, negative = inhibition ([19]; parasite line A) 9.99% | activity, negative = inhibition ([19]; parasite line B) 20.6%

CC(C)(C)[C@]1(O)CCN2CC3c4ccccc4CCc4cccc(c43)[C@@H]2C1 (stereo partly specified)
active: Potency [11] 5.62 µM and 5.01 µM | Potency [12] 6.31 µM and 5.01 µM | Potency [13] 6.31 µM and 3.55 µM | Potency [18] 2.82 µM and 2.24 µM | Potency [14] 12.6 µM and 6.31 µM

CCCC(=O)NCCc1c2n(c3ccc(OC)cc13)Cc1ccccc1-2
active: Potency [11] 11.2 µM | Potency [18] 7.08 µM
inactive: activity change, negative = inhibition [2] -34.8% [at 38 µM] | activity change, negative = inhibition [3] -10.2% [at 38 µM] | Potency [5] > 46 µM | Potency [6] > 46 µM | outcome [7] | Potency [8] | Potency [9] | outcome [10] | outcome [16] | Potency [15]

CC(N)=NCCCC(N)C(=O)O (stereo unspecified)
inactive: outcome [10] | Potency [11] | Potency [12] | Potency [13] | Potency [18] | Potency [14] | outcome [16] | Potency [15]

CCCCC#Cc1nc(N)c2ncn([C@@H]3O[C@H](C(=O)NCC)[C@@H](O)[C@H]3O)c2n1
inactive: Potency [15]
active: Potency [11] 7.94 µM | Potency [13] 8.91 µM | Potency [18] 11.2 µM | Potency [14] 11.2 µM

CN1C[C@H](C(=O)N[C@]2(C)O[C@@]3(O)C4CCCN4C(=O)[C@H](Cc4ccccc4)N3C2=O)C[C@@H]2c3cccc4[nH]cc(c34)C[C@H]21 (stereo partly specified)
active: Potency ([19]; parasite line A) 8.91 µM | Potency ([19]; parasite line B) 4.47 µM

OC[C@H]1O[C@@H](n2cnc3c(N[C@H]4CC5CCC4C5)ncnc32)[C@H](O)[C@@H]1O (stereo partly specified)
inactive: outcome [10] | Potency [11] | Potency [12] | Potency [13] | Potency [14]

N#CCCn1c(=O)c(CCc2ccccc2)nc2cnc(Oc3cccc(Cl)c3)nc21
inactive: Potency [1] > 11.4 µM | activity change, negative = inhibition [3] -8.5% | Potency [5] > 9.22 µM | outcome [7] | Potency [8] | Potency [9]
